Experimental findings from the OligoGym collection are described below.
Note: reference of the scale not given here.

The target of one experiment is EPAS1. Put plainly: pooled miR-30 sensor sort-seq; sequence = guide strand. Particulars: shRNA.
In turn, TTAGAAGTCATTGAAGGTGGGG showed a sensor-assay potency score (higher = more potent) of 0.712. Still for that read-out and setting: with TAGTATGGACAGTTGTGTGTGA the figure was -0.0372; with TTAGCTGGAAGTCTTCCCCGTC, -0.236.

For a further experiment, the target named is EPB41. Described as above. Particulars: shRNA.
Regarding TTAGCTGCTCGGTAACTGGGAA, the sensor-assay potency score (higher = more potent) is -0.397. On to TTGACAAGATTCCTCCTGCTGA, for which the sensor-assay potency score (higher = more potent) was -0.541. For TAAAACTTTACATTAAATGTAA, the sensor-assay potency score (higher = more potent) is -0.313. Sequence ATAATTTCTTAGCTGCTCGGTA registered a sensor-assay potency score (higher = more potent) of -0.474. Consider TTTTTCAGCTCACTGATGCTGG, for which the sensor-assay potency score (higher = more potent) worked out at 0.147.

Sequence TTCTGGGTCGTAGTCTCCCAGT had a sensor-assay potency score (higher = more potent) of -1.42. The sequence TTTACTTGCTGTACGCTCGAAG yielded a sensor-assay potency score (higher = more potent) of 0.135.

Turning to TAGAATAATCTTGAAAGTCTGA, the sensor-assay potency score (higher = more potent) was 0.113. With TAGAGCACTAGCTTGCCTGGTC, the sensor-assay potency score (higher = more potent) stood at 0.107. The sequence TTGATCTCCTCTTGACTCTTGT yielded a sensor-assay potency score (higher = more potent) of 0.588. The sequence TTGACTCTTGTCTAAATCCTCC yielded a sensor-assay potency score (higher = more potent) of -0.522. Sequence TTTGTAGAAACAACCAGCCTGG came in with a sensor-assay potency score (higher = more potent) of 0.246. The sequence TGTTTGACAAGATTCCTCCTGC yielded a sensor-assay potency score (higher = more potent) of 0.721. With TTTGATCTCCTCTTGACTCTTG, the sensor-assay potency score (higher = more potent) came out at 0.604.

TTCTTTGCCTTCTTCCTCGGAC: the sensor-assay potency score (higher = more potent) was -0.102. In turn, TTATGTCTTCTGTTAACTGTGC gave a sensor-assay potency score (higher = more potent) of -0.0684. Regarding TTTACTTCTATTTTGGAGCACT, the sensor-assay potency score (higher = more potent) is -0.574. TTCATAAACTGTGTCATCCAAC: the sensor-assay potency score (higher = more potent) is -0.828. On to TTGAACAATTCTGATATCCTAA, for which the sensor-assay potency score (higher = more potent) was -0.113. TATCTTGTTATGTCTTCTGTTA returned a sensor-assay potency score (higher = more potent) of -0.573.

The sequence TTGGTCACTGACATGTCTGGGT came in with a sensor-assay potency score (higher = more potent) of -0.161. Same read-out and setting: with TAGCTTGCCTGGTCTGAGCTTG the figure was -0.0306. Take ATCTTCTCTGAGTTCTTCCTGA: the sensor-assay potency score (higher = more potent) is -0.459.

A further experiment concerns the target EPC2. Described as above. As to conditions: shRNA.
For the sequence TTAAGTGCAATAATTCTCGTTT, the sensor-assay potency score (higher = more potent) was found to be 0.497. As for TATAACTCTTTTTCTGATCTAC, the sensor-assay potency score (higher = more potent) was 0.207.

Turning to TTGCTGTTTCTGCTGAAGCTGG, the sensor-assay potency score (higher = more potent) is -1.06.

On to TTATTGTTCACAGTCTGCCCTG, for which the sensor-assay potency score (higher = more potent) was -0.344. The sequence TTGCATCTGAACTAACTGCTGC returned a sensor-assay potency score (higher = more potent) of 0.128. The same measure, in the same setting: with TTTCTCTAAACACTTGCTGTGC the figure was -0.595. Same read-out and setting: with TTCTTGAAGTGTTACAAGCTGA the figure was -0.486; with TAGTTTTACATTCTTGAACTTT, -0.105; with TTTTTCTCTAAACACTTGCTGT, -0.823. As for TTGAGGTACATTCTTCACTATC, the sensor-assay potency score (higher = more potent) is -1.27. In turn, TTAATTTCCATCTTTCTGTTAA displayed a sensor-assay potency score (higher = more potent) of -0.679. The same measure, in the same setting: with TTCTTCACTATCACTGTCCTGT the figure was 0.612.
